POLB inh – blocks human DNA polymerase beta activity. P06746. hit rate 1.3% among 340,000. Pol beta primer extension/strand displacement, fluorescence kinetic. AID 485314. Potency, µM (series often up to 114 µM), for inactives: top-dose activity change, negative = inhibition, most hits filed as inhibitors; further: on the % scale 0 is the no-effect control and ±100 the full control effect
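Preincubation: enzyme (10 nM) with compound, 15 min, RT. Reaction: substrate added to 50 nM final. Reads: 0 and 10 min. Analysis: normalized, Hill fit.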
POLK inh – DNA polymerase kappa (human) inhibition. purified Pol kappa, fluorescent DNA synthesis assay, 10 min. Potency, µM (series often up to 107 µM), inactives show at the top dose activity, negative = inhibition, hits mostly inhibitors. hit rate 0.53% among 400,000. AID 588579; further: on the % scale 0 is the no-effect control and ±100 the full control effect
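Enzyme at 10 nM met test compounds for 15 min at room temperature. Substrate addition (50 nM final) began the reaction, which was monitored by fluorescence at 0 and 10 min.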
Pol iota inh – DNA polymerase iota (human) inhibition. Q9UNA4. Pol iota fluorescent replication assay, 10 min. Potency, µM (highest dose often 115 µM), for inactives: top-dose activity, negative = inhibition, hits mostly inhibitors. hit rate 1% among 390,000
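Pol iota at 10 nM preincubated 15 min with compounds at room temperature; reaction started with fluorescent substrate, 50 nM final. Fluorescence read kinetically at 0 and 10 min; buffer-only wells as negative control.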
L3MBTL1 inh – L3MBTL1 (human) inhibition | hit rate 0.66% among 230,000 | AID 485360 | AlphaScreen L3MBTL1–H3K9me1 peptide binding | Potency, µM (top dose mostly 57.1 µM), inactives show at the top dose activity, negative = inhibition, hits mostly inhibitors | Q9Y468; further: on the % scale 0 is the no-effect control and ±100 the full control effect; nearly all actives have a fitted effect of over 60% in size
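Read-out is AlphaScreen signal from streptavidin donor and nickel chelate acceptor beads (10 ug/mL final each) bridging L3MBTL1 (50 nM) and biotinylated K9-monomethylated H3(1-15) peptide (75 nM), after 30 min compound exposure at room temperature.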
Pol eta inh – inhibitors of human DNA polymerase eta; hit rate 1.2% among 390,000; recombinant Pol eta, fluorescent DNA replication assay; AID 588591; Potency, µM (series often up to 114 µM), without a hit: top-dose activity change, negative = inhibition, usual class: inhibitors; Q9Y253; further: on the % scale 0 is the no-effect control and ±100 the full control effect
Target sequence (Q9Y253 whole entry, looked up): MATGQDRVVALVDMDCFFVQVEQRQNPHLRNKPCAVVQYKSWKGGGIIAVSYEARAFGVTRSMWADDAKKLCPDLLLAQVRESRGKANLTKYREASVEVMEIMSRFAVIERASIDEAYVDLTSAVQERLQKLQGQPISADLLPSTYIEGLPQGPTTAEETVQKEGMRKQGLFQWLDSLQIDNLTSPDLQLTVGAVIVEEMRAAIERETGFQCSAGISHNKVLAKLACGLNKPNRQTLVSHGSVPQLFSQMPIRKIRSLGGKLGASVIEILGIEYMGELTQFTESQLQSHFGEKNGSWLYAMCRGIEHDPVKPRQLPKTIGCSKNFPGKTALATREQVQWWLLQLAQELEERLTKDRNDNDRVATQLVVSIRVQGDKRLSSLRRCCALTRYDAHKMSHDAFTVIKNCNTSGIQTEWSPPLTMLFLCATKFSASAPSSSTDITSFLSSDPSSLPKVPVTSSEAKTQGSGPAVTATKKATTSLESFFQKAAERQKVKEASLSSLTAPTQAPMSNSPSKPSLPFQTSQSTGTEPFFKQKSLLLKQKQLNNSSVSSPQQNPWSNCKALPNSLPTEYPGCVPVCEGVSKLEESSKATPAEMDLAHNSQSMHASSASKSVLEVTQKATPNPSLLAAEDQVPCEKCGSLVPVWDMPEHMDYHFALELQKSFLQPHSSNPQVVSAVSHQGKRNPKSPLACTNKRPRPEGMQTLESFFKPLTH
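Fluorescent replication assay: 50 nM final substrate added after a 15 min room-temperature compound preincubation with 10 nM enzyme. Signal taken at 0 min and again at 10 min.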
* marks the source's active call; other numbers are inactive results; u = inconclusive; x = not tested or not shown; ! = not confirmed by another sample; [ ] = remark or other dose. Shown are actives, neighbours in structure and some others; about 2.4% of the full set was active somewhere. The call rests on the fitted dose curve; in most records, active means well fitted curve in the direction sought with a large enough effect; inconclusive means small, poorly fitted or top-dose-only effect, or another doubt; inactive means no such curve, though single readings can be large; an effect the other way counts as inactive or inconclusive. Potency means the concentration at half of the fitted maximal effect.

SMILES	POLB inh	POLK inh	Pol iota inh	L3MBTL1 inh	Pol eta inh
C=CCn1c(SCc2nc3sc(C(=O)O)c(C)c3c(=O)[nH]2)nnc1-c1ccccc1	0%	-37%	u	-19%	32µM*
Cc1ccc(-c2cn(C[C@H]3CC[C@@H]([C@@H]4CC[C@H](Cn5cc(-c6ccc(C)cc6)nn5)O4)O3)nn2)cc1	41%	7%	22%	48%	0%
CSc1ccccc1NC(=O)c1cc2c(=O)n3ccccc3nc2s1	43%	-16%	9%	x	-10%
COC(CNC(=O)c1cccnc1)OC	34%	12%	-16%	7%	-7%
COc1ccc(OC)c(N2C(=O)CC(NNC(=O)c3ccc4c(c3)OCO4)C2=O)c1 (configuration not stated)	x	-7%	-10%	-3%	-14%
Cc1nn(-c2ccccc2)c2sc(-c3nnc(SCC(=O)O)o3)cc12	-11%	-6%[60.1 µM]	-16%	x	89µM*
CCCN1Cc2cccc(C(=O)N3CCN(c4ccc(OC)cc4)CC3)c2C1=O	-12%	1%	9%	x	4%
COc1cc(OC)c(NC(=O)C2CCN(S(=O)(=O)c3ccc4c(c3)oc(=O)n4C)CC2)cc1Cl	15%	-9%	7%	x	0%
Cc1ccc(Cn2c(=S)[nH]c3ccc(N4CCOCC4)cc3c2=O)o1	6%	u	14µM*	-9%[11.4 µM]	-21%
Cc1cc(=O)n2[nH]c(-c3ccsc3-n3c(C)ccc3C)cc2n1	u	28µM*	7.9µM*	x	7.9µM*
CCn1c(SCC(=O)Nc2ccc(-c3nc4ccc(C)cc4s3)cc2)nnc1-c1ccccc1	7.9µM*	x	x	-10%	x
O=C1c2ccccc2C(=O)N1/N=C/c1ccc(O)c(O)c1O	u	1.4µM*	u	x	1.6µM*
Oc1ccc(N=Cc2ccc(O)c(O)c2)cc1	u	45µM*	13µM*	8.9µM*	3.2µM*
COc1ccc(C2/C=C\CN(C(=O)C3CCCC3)C(C)C(=O)N2Cc2ccc(F)cc2)cc1 (configuration not stated)	x	9%	11%	x	x
O=C1C=Cc2cccc3ccc(O)c1c23	x	-6%	11%	x	-13%
COc1cccc(/C=C2\Oc3cc(OCC(=O)N4CCC[C@H]4C(=O)O)ccc3C2=O)c1	-2%	-4%	1%	x	45µM*
Cc1cc(C)cc(-c2nnc(SCC(=O)c3ccc4c(c3)OCCO4)o2)c1	1%	-7%	8%	-6%	-10%
COc1ccc(CN(C)C(=O)c2ccc(NC(=O)CC3SC(N4CCCCC4)=NC3=O)cc2)c(OC)c1 (configuration not stated)	x	-11%	17%	x	0%
Cc1cnc(NC(=O)C2COc3ccccc3O2)s1 (configuration not stated)	50µM*	u	u	-8%	u
CC(C)C(C)(C#N)NC(=O)CSc1nc2scc(-c3ccco3)c2c(=O)n1-c1ccccc1 (configuration not stated)	28µM*	-4%	u	-1%	-11%
CC(NC(=O)/C(C#N)=C/c1ccco1)c1ccccc1 (configuration not stated)	-25%	-6%	-4%	x	-5%
CC(C)C(C)NC(=O)CSc1nc2scc(-c3ccco3)c2c(=O)n1-c1ccccc1 (configuration not stated)	-4%	-19%	u	x	u
COc1ccc(NC(=O)c2ccc3c(SCC(=O)O)c4c(nc3c2)CCCC4)c(OC)c1	40µM*!	u	79µM*	x	-18%
O=c1c2c3nc4ccccc4nc3n(Cc3ccccc3)c2ncn1Cc1ccco1	28µM*	u	u	x	18µM*
Cc1ccc(-n2c(O)c(/C=N/n3cnnc3)c3ccccc3c2=O)cc1	33%	u	u	-5%	-4%
SMILES	POLB inh	POLK inh	Pol iota inh	L3MBTL1 inh	Pol eta inh
COc1cc(OC)c(OC)cc1/C=N/NC(=O)C[n+]1ccccc1	-10%	-2%	12%	7%	-11%
CC1CC=CC2C1C(=O)N(Cc1ccccc1)C2c1ccc(F)c(-c2ccc(N(C)C)cc2)c1 (configuration not stated)	x	13%	-4%	x	x
COc1ccc([C@@H]2CC(=O)c3c(O)cc(O[C@@H]4O[C@H](CO)[C@@H](O)[C@H](O)[C@H]4OC4O[C@@H](C)[C@H](O)[C@@H](O)[C@H]4O)cc3O2)cc1O (some centres not stated)	x	14%[60.1 µM]	x	x	x
COc1cc(/C=N/NC(=O)c2ccc(=O)[nH]n2)ccc1O	20µM*	u	100µM*	34%	u
COc1ccc2oc(C(=O)OCC(=O)NCc3ccco3)c(C)c2c1	x	-26%	u	-30%	50µM*
CCN(CC(=O)Nc1ccc(NC(C)=O)cc1)C(=O)c1cccc(Oc2ccccc2)c1	x	-9%	11%	-3%	-13%
COc1ccc2oc(=O)c(C(=O)Nc3ccc(C(=O)O)cc3)cc2c1	-15%	0%	-22%	x	x
Cc1cc(/C=C2\SC(=S)NC2=O)cc(C)c1O	u	-4%	u	-20%	-5%
CCN(CC)C(=O)[C@H]1C[C@H](CC(=O)NCc2ccc(OC)c(OC)c2)C(=O)N2CCc3c([nH]c4cc(-c5ccco5)ccc34)[C@]12C	x	7%	u	-27%	-17%
COc1c(O)cc2c(c1O)[C@@H]1O[C@H](CO)[C@@H](O)[C@H](O)[C@H]1OC2=O	21%	1%	25%	x	2%
COc1cc2[nH]c3c(=O)n(CCN4CCCCC4)cnc3c2cc1OC	-16%	22µM*	1%	0%	-2%
CS(=O)(=O)c1ccc2nc(NC(=O)Nc3cccc(Cl)c3)sc2c1	50µM*	-4%	u	11%	-9%
Cc1ccc(C2C(C#N)=C(N)SC(N)=C2C#N)cc1	0%	-10%	3%	2%	-5%
N[C@H](C(=O)N[C@@H]1C(=O)N2C(C(=O)O)=C(Cl)CS[C@@H]12)c1ccccc1	x	-8%[12 µM]	x	x	x
CCOCCn1c(=O)c2c(nc3n2CCN3c2ccc(C)c(C)c2)n(C)c1=O	20µM*	-7%	u	4%	-11%
Cc1cccc(C)c1OCc1cn(CC(=O)c2ccc(O)cc2)nn1	x	-2%	7.9µM*	x	0%
CNC(=S)N/N=C/c1ccc(-c2cccc(C(=O)O)c2)o1	-13%	-24%	48%	x	-10%
COc1ccc(NC(=O)CSc2nnc(-c3ccccc3)n2N)cc1	0%	-2%	-8%	9%	9%
CCc1ccc(CNC(=O)C2CCN(c3nnc(-n4c(C)ccc4C)s3)CC2)cc1	u	-21%	3%	x	x
O=C(Nc1ccc(S(=O)(=O)Nc2nccs2)cc1)C1=NN(c2ccccc2)C(=O)CC1	u	-23%	u	-6%	50µM*
Cc1ccc(OCC(=O)OCc2cc(=O)n3nc(-c4cccs4)sc3n2)cc1	u	0%	u	x	-8%
Cc1ccc(/C=C2\SC(=S)N(CCCC(=O)Nc3ccccc3C(=O)O)C2=O)cc1	2%	-5%	-28%	x	u
Oc1ccccc1C1=Nc2ncnn2C(c2ccc(F)cc2)C1 (configuration not stated)	32µM*	-8%	2%	-2%	u
CSc1cccc(NC(=O)Cn2nnc(C(=O)NCCc3ccccc3)c2N)c1	25µM*	-5%[60.1 µM]	79µM*	x	-21%
Cc1cc(=O)[nH]c(SCC(=O)c2ccccc2)c1C#N	-18%	-9%	5%	-2%	-14%
Oc1ccc(Cn2ccnc2)c2cccnc12	u	-14%	23%	1.6µM*	2%
COc1ccc(-c2noc(COc3cc(C)ccc3C)n2)cc1OC	-16%	-18%	0%	x	-17%
O=C(NC(Cc1ccccc1)C(=O)O)/C(=C/c1ccccc1)NC(=O)c1ccco1 (configuration not stated)	-1%	-2%	15%	x	-10%
CCCC1=NN2C(=N)/C(=C\c3ccc(SCc4ccco4)o3)C(=O)N=C2S1	13µM*	28µM*	20µM*	x	3.5µM*
